Bioassay records (PubChem BioAssay)
SMN2 splice up: increases expression of the SMN2 splice variant; HEK293 SMN2-luciferase splicing reporter, luminescence, 30-36 h; Potency, µM (top dose mostly 46.1 µM), for the others: at the highest dose activity change, positive = activation, actives largely listed as activators; 210,000 tested, 2.8% active; AID 1458; note: % of control where 0% means no effect; nearly all actives have a fitted effect of over 55% in size
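HEK293 cells carry an SMN2 minigene-luciferase reporter in which exon 7 inclusion puts luciferase in frame. Cells were seeded at 2000 cells/well, attached for 10-12 hours, then exposed to compounds for 30-36 hours at 37C before ONE-Glo luminescence.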
NPC1 prom act: activators of NPC1 promoter; Huh7 NPC1 promoter luciferase reporter, 24 h; AID 485313; Potency, µM (doses to about 9.22 µM), for the others: at the highest dose activation, usual class: activators; 320,000 tested, 2.4% active; note: % of control where 0% means no effect; nearly all actives have a fitted effect of over 60% in size
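Readout is luciferase luminescence, reflecting NPC1 promoter activation in stably transfected Huh7 cells after 24 h compound exposure at 37 °C in reduced-serum medium with 10% FBS.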
Rab9 prom act: activators of Rab9 promoter; Potency, µM (series often up to 9.22 µM), for the others: at the highest dose activation, negative = inhibition, most hits filed as activators; Huh7 Rab9 promoter-luciferase reporter, luminescence, 24 h; 320,000 tested, 2.8% active; note: % of control where 0% means no effect; nearly all actives have a fitted effect of over 60% in size
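Cells were plated at 1500 per well in reduced-serum medium with 10% FBS and left 2 h. Compound in DMSO was then added for 24 h at 37 °C. Reporter signal was read by luminescence after 10 min with luciferase detection reagent.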
p53 reactivation: re-activators of mutant p53; H1299 p53-A138V BP100-luciferase reporter, luminescence, 24 h; 320,000 tested, 0.063% active; Potency, µM (highest dose often 92.2 µM), without a hit: top-dose activity change, positive = activation, actives largely listed as activators; AID 504706; note: % of control where 0% means no effect; nearly all actives have a fitted effect of over 45% in size
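H1299 (p53-null), stable ts p53-A138V + BP100-Luc; 1000 cells/well, Opti-MEM/10% FBS; cpd 4 pt, 1:5; 24 h, 37 deg C, 5% CO2; detection reagent 10 min RT; luminescence.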
FLuc modulator: inhibits or activates purified firefly luciferase, miR-21 counter-screen | purified FLuc, Km substrates, luminescence inhibition | 360,000 tested, 6.9% active | Potency, µM (series often up to 57.5 µM), for the others: at the top dose activity change, negative = inhibition, hits mostly inhibitors | AID 588342;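 note: plate controls were vehicle for no effect and reference inhibitor for full effect; nearly all actives have a fitted effect of over 55% in size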
Target sequence (P08659 whole entry, looked up): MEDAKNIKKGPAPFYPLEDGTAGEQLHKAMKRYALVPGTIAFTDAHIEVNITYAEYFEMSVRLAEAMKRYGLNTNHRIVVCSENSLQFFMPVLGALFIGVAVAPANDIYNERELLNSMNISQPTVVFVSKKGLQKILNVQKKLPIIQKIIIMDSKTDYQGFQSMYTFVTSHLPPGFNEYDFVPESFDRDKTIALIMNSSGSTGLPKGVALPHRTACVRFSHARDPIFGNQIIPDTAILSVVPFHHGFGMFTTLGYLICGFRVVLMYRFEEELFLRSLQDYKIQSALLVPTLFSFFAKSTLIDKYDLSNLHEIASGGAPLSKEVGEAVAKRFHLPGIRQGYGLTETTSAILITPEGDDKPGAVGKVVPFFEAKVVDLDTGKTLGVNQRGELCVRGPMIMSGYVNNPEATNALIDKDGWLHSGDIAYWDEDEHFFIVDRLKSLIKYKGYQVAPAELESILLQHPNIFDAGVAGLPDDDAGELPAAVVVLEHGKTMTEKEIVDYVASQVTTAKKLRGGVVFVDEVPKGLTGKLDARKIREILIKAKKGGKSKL
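Purified P. pyralis luciferase (10nM final) with 10uM D-luciferin and 10uM ATP (Km levels) in 50mM Tris acetate pH 7.5, 10mM Mg acetate, 0.01% Tween-20, 0.05% BSA; qHTS 6-point titration, ~60 µM downward; luminescence read.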
ELG1 genotoxic: induces genotoxicity in HEK293T cells with luciferase-tagged ELG1; Potency, µM (doses to about 46 µM), for inactives: at the highest dose activity change, positive = activation, usual class: activators; HEK293T ELG1-luciferase reporter, luminescence, 16 h; 330,000 tested, 1.3% active; note: % of control where 0% means no effect; nearly all actives have a fitted effect of over 60% in size
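Genotoxicity was scored as increased ELG1-luciferase reporter signal, measured by ONE-Glo luminescence (30 min, room temperature). Compound or vehicle exposure of the HEK293T reporter cells lasted 16 hr at 37°C.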
Numbers without * were called inactive; ? = inconclusive; · = no result given; [ ] = remark or other dose. Compounds with a hit are over-represented: about 7.3% of the library has one in this group of screens. Calls come from the whole dose curve; as a rule, active = well fitted curve in the direction sought with a large enough effect; inconclusive = small, poorly fitted or top-dose-only effect, or another doubt; inactive = no such curve, though single readings can be large; an effect the other way counts as inactive or inconclusive. Potency is the fitted concentration of half-maximal effect.

SMILES	SMN2 splice up	NPC1 prom act	Rab9 prom act	p53 reactivation	FLuc modulator	ELG1 genotoxic
COc1cccc(N2CCN(C3C(=O)c4ccccc4N3C(C)=O)CC2)c1 (stereo unspecified)	·	·	·	·	-2.3%	·
Cc1nn(-c2ccccc2)c(Cl)c1/C=N/Nc1ccc(Cl)c(C(=O)O)c1	0.447µM*	0.0891µM*	0.0794µM*	32.5%	0.601µM*	0.184µM*
CCOC(=O)c1c(C)n(-c2ccccc2)c2ccc(OCCN(C)C)cc12	·	-3.7%	-2.7%	-7.2%	-7.7%	-2.2%
O=C(/C=C\Nc1ccc2c(c1)OCO2)c1ccc2c(c1)OCO2	?	3.98µM*	0.794µM*	-2.4%	0.135µM*	2.31µM*
Cc1csc(=S)n1-c1ccccc1	19.4%	-2.2%	-5.3%	-6.6%	3.7%	0.9%
Fc1cccc(-c2cc3nc4c(c(N5CCC6(CC5)OCCO6)n3n2)CCCC4)c1	10.7%	-1.4%	-0.2%	?	15.1µM*	?
Cc1ccc(OCCCCn2c(-c3ccc(Cl)cc3)nc3ccccc3c2=O)cc1	-18.7%	·	·	·	-1.1%	·
c1ccc(NC2=Nc3cccc4cccc2c34)cc1	-44.0%	1.3%	-2.0%	13.5%	15.1µM*	13.8%
COc1ccc(/C=C/C(=O)c2ccc(OC)cc2OC)c(OC)c1	·	17.0%	8.9%	2.8%	19µM*	0.7%
COc1ccc(-c2nc(-c3ccccc3OC)no2)cc1OC	?	3.55µM*	?	?	15.1µM*	11.0%
COc1ccc(CCNC(=O)Cn2nnc(-c3ccc(N(C)C)cc3)n2)cc1OC	-57.3%	-0.2%	-0.4%	-3.9%	16.9µM*	-0.2%
COC(=O)CCCC(=O)N1CCCC(CCC(=O)NCc2ccc(F)c(F)c2)C1 (stereo unspecified)	·	-4.3%	-3.0%	-4.0%	16.9µM*	?
c1ccc(-c2cc3nccc(-c4ccccn4)n3n2)cc1	·	2.51µM*	2.24µM*	?	9.53µM*	?
Cc1csc(=O)n1CC(=O)OCc1cccc2ccccc12	-0.9%	18.1%	25.0%	18.9%	15.1µM*	?
COc1ccc(OCc2cc(C(=O)N(C)Cc3cc(C4CC4)n[nH]3)no2)c(Cl)c1	·	3.55µM*	2.82µM*	?	12µM*	?
CN(C)c1ccc(C=C2C(=O)OC(C)(C(C)(C)C)OC2=O)cc1 (stereo unspecified)	2.5%	-0.7%	6.7%	-12.8%	9.53µM*	-0.1%
CCOC(=O)C1CCCN(c2nc3c(S(=O)(=O)c4ccc(C)c(C)c4)nnn3c3ccc(Cl)cc23)C1 (stereo unspecified)	-4.0%	·	·	·	-0.8%	·
O=C(O)c1ccc2c(c1)C(=O)/C(=C/c1ccccc1)C2=O	5.6%	-3.1%	-4.5%	-1.9%	?	-1.7%
CC(Sc1nnc(-c2ccco2)n1N)C(=O)NCc1ccc2c(c1)OCO2 (stereo unspecified)	·	-5.0%	-1.3%	3.2%	2.2%	1.9%
CCOC(=O)c1sc(NC(=O)C2CC(=O)N(c3ccc(OC)cc3)C2)nc1C (stereo unspecified)	·	-5.4%	-6.3%	-1.2%	0.6%	-6.7%
Cc1ccc(Nc2nc(N)nc(CSc3nncn3C)n2)cc1	17.8µM*	3.16µM*	2.82µM*	?	13.5µM*	?
COc1ccccc1OCc1nc(-c2cccc(C)c2)no1	?	·	·	·	8.49µM*	·
CCCCCN(C(=O)CSc1n[nH]c(-c2ccc(C)cc2)n1)c1c(N)n(CCCC)c(=O)[nH]c1=O	·	0.4%	23.0%	23.4%	2.69µM*	8.6%
O=C(CCC(=O)c1cccs1)Nc1nnc(C2CC2)s1	33.7%	2.1%	1.9%	2.8%	0.8%	6.7%
Cn1cccc1/C=N/NC(=O)c1ccncc1	·	-6.5%	-2.1%	1.4%	-20.1%	0.3%
SMILES	SMN2 splice up	NPC1 prom act	Rab9 prom act	p53 reactivation	FLuc modulator	ELG1 genotoxic
COc1ccc(C(=O)Nc2cnc3ccccn3c2=O)cc1	17.8µM*	2.82µM*	3.55µM*	2.0%	16.9µM*	?
CCCn1c(N)c(C(=O)CSc2nnc(N)s2)c(=O)[nH]c1=O	·	-0.8%	-4.0%	-1.4%	1.6%	-3.1%
CCOC(=O)c1ccc(Nc2nnc(C)c3ccccc23)cc1	·	20.4%	10.1%	5.8%	16.9µM*	3.0%
COc1ccc(OC)c(/C=N\NC(=O)c2ccc(-c3ccccc3)cc2)c1	·	-4.2%	9.7%	-10.6%	?	-9.8%
Oc1ccc(-c2cccc(-c3ccc(O)cc3)n2)cc1	?	-2.6%	26.9%	?	16.9µM*	10.5%
COc1ccc(NC(=O)CSc2nnc(NC(=O)NC3CCCCC3)s2)cc1OC	·	·	·	·	2.39µM*	·
COc1ccc(-c2ccc3c(N)c(C(=O)Nc4cc(F)ccc4C)sc3n2)cc1	-2.7%	·	·	·	?	·
O=C(N/N=C/c1ccoc1)c1ccc(Br)cc1	·	6.4%	14.8%	-5.0%	15.1µM*	17.9%
Cc1nn(-c2nc3ccccc3s2)c(N)c1Sc1ccc(F)cc1	1.2%	3.16µM*	1.12µM*	?	?	?
NC(=O)c1ccc(OCC2CCCO2)cc1 (stereo unspecified)	·	-1.2%	2.3%	9.9%	-3.3%	1.7%
CCN(Cc1ccccc1)C(=O)c1c(C)oc2ncn(C)c(=O)c12	·	·	·	·	-1.5%	·
COc1ccc(-c2ccc3ccccc3n2)cc1	12.6µM*	0.708µM*	0.398µM*	5.7%	1.2µM*	0.92µM*
Cc1csc(NC(=O)CSc2nnnn2C)n1	14.1µM*	24.9%	?	?	?	?
COc1ccc(-c2nc(CSCC(=O)NCc3ccccc3Cl)c(C)o2)cc1OC	-22.3%	·	·	·	-15.2%	·
Cc1ccc(OCCN2C(=O)C(=O)c3cc(C)ccc32)cc1	-36.2%	-11.0%	-12.1%	18.8%	15.1µM*	?
O=C(c1ccc(Br)cc1)N1CCC(C(=O)N2CCN(c3ccccc3)CC2)CC1	·	-4.9%	0.7%	-4.5%	-3.5%	-10.7%
Cc1cc(C)c(CN2C(=O)c3ccccc3S(=O)(=O)c3ccc(C(=O)OCC4CCCO4)cc32)c(C)c1 (stereo unspecified)	·	·	·	·	-1.8%	·
CCOC(=O)C1CCN(C(=O)CNC(=O)c2nn(-c3ccc(OC)c(Cl)c3)c(=O)c3ccccc23)CC1	·	24.5%	20.9%	?	2.69µM*	1.5%
N#Cc1nc(-c2ccc(COc3ccc(Cl)cc3)o2)oc1N1CCCCC1	·	·	·	·	7.1%	·
CC(=O)Nc1ccc(NC(=O)CN2CCN(c3ccccn3)CC2)cc1	·	-1.5%	-0.7%	1.4%	-0.5%	-0.3%
c1cc(CSc2ncnc3nc[nH]c23)ccn1	-7.0%[9.22 µM]	·	·	·	·	·
Cc1ccc(-n2cnc3cc(C(=O)NCCC4=CCCCC4)ccc32)c(C)c1	·	·	·	·	-13.4%	·
CC(C)(C)c1ccc2c(c1)OC(C(=O)N/N=C\c1ccc(-c3cccc(C(=O)O)c3)o1)CO2 (stereo unspecified)	·	5.4%	1.0%	8.3%	19µM*	10.3%
COc1ccc(NC(=O)c2oc3ccccc3c2NC(=O)c2ccco2)cc1	-1.7%	-1.6%	-5.3%	1.1%	13.5µM*	-8.9%
